What was measured:
Conditions in all cases: concentration: 1 μM, replicates: in singlicate; n = 1
HPK1 = test system: HPK1
HUNK = test system: HUNK
ICK = test system: ICK
IGF1R = test system: IGF1R
IKK-alpha = test system: T1, IKK-alpha
T1 construct: gene CHUK

IKK-beta = test system: T2, IKK-beta
T2 construct: gene IKBKB

IKK-epsilon = test system: T3, IKK-epsilon
T3 construct: gene IKBKE

INSRR = test system: INSRR
INSR = test system: INSR
IRAK1 = test system: IRAK1
IRAK3 = test system: IRAK3
IRAK4 = test system: IRAK4
ITK = test system: ITK
[1] = test system: JAK1(JH1domain-catalytic)
[2] = test system: JAK1(JH2domain-pseudokinase)
[3] = test system: JAK2(JH1domain-catalytic)
[4] = test system: JAK3(JH1domain-catalytic)
JNK1 = test system: T4, JNK1
T4 construct: gene MAPK8

JNK2 = test system: T5, JNK2
T5 construct: gene MAPK9

JNK3 = test system: T6, JNK3
T6 construct: gene MAPK10
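Further: KINOMEscan kinase panel screen.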

| SMILES | %Inh (HPK1) [%] | %Inh (HUNK) [%] | %Inh (ICK) [%] | %Inh (IGF1R) [%] | %Inh (IKK-alpha) [%] | %Inh (IKK-beta) [%] | %Inh (IKK-epsilon) [%] | %Inh (INSRR) [%] | %Inh (INSR) [%] | %Inh (IRAK1) [%] | %Inh (IRAK3) [%] | %Inh (IRAK4) [%] | %Inh (ITK) [%] | %Inh [1] [%] | %Inh [2] [%] | %Inh [3] [%] | %Inh [4] [%] | %Inh (JNK1) [%] | %Inh (JNK2) [%] | %Inh (JNK3) [%] |
| --- | --- | --- | --- | --- | --- | --- | --- | --- | --- | --- | --- | --- | --- | --- | --- | --- | --- | --- | --- | --- |
| CCCCCc1nc2c(N)ncnc2n1CCCCC [SKF-97255] | 4 | 26 | 0 | 0 | 0 | 0 | 0 | 0 | 0 | 0 | 0 | 0 | 0 | 0 | 35 | 33 | 0 | 0 | 0 | 0 |
| C[C@@H](Oc1cc(-n2cnc3ccc(NC(=O)NC(C)(C)C)cc32)sc1C(N)=O)c1ccccc1Cl [GSK346294] | 35 | 0 | 0 | 0 | 0 | 0 | 23 | 0 | 0 | 15 | 12 | 0 | 14 | 2 | 0 | 0 | 0 | 0 | 6 | 0 |
| COc1cc2ncn(-c3cc(OCc4sccc4Cl)c(C(N)=O)s3)c2cc1OC [GSK448459] | 52 | 0 | 12 | 0 | 0 | 0 | 0 | 0 | 0 | 35 | 0 | 4 | 12 | 0 | 0 | 2 | 0 | 20 | 11 | 7 |
| c1ccc(-c2n[nH]cc2-c2ccnc3ccccc23)nc1 [GW271431] | 27 | 4 | 0 | 12 | 0 | 0 | 22 | 1 | 6 | 6 | 0 | 6 | 14 | 10 | 0 | 3 | 0 | 17 | 33 | 12 |
| COc1ccc(Nc2nccc(N3CCC(NC(=O)Nc4cc(C)ccc4C)C3)n2)cc1 (stereo not shown) [GSK1379741] | 36 | 0 | 13 | 0 | 0 | 21 | 0 | 0 | 0 | 18 | 19 | 16 | 10 | 23 | 0 | 0 | 0 | 24 | 0 | 5 |
